# This is part of a sample that, as a whole, favours compounds with a hit. Of some 83,000 tested, about 20% had one in any assay.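 Single-concentration screen, 48 h exposure, 96-well plates. Endpoint: percent growth. Below 10 = active.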 Values without a mark were called inactive. The source made the active and inactive calls.
# Tests used:
# Test in all cases: NCI-60 one-dose screen, 48 h (100 = growth as untreated, 0 = no growth, -100 = all killed)
# Conditions in all cases: 10 µM
# HCT-15 colon = tested on: HCT-15 colon
# HT29 colon = tested on: HT29 colon
# SNB-75 CNS = tested on: SNB-75 CNS
# SNB-19 CNS = tested on: SNB-19 CNS
# U251 CNS = tested on: U251 CNS
# PC-3 prostate = tested on: PC-3 prostate
# SK-MEL-5 melanoma = tested on: SK-MEL-5 melanoma
# UACC-62 melanoma = tested on: UACC-62 melanoma
# LOX IMVI melanoma = tested on: LOX IMVI melanoma
# SK-MEL-28 melanoma = tested on: SK-MEL-28 melanoma
Compound,growth (HCT-15 colon),growth (HT29 colon),growth (SNB-75 CNS),growth (SNB-19 CNS),growth (U251 CNS),growth (PC-3 prostate),growth (SK-MEL-5 melanoma),growth (UACC-62 melanoma),growth (LOX IMVI melanoma),growth (SK-MEL-28 melanoma)
COc1ccc(NC(=O)c2sc3nc4c(cc3c2N)C(O)CCC4)cc1 (stereo not given),95.5%,97.8%,110%,97.1%,105%,95.7%,99.5%,98.9%,102%,102%
O=NN(CC(=O)N/N=C/C=C\c1ccccc1)CC(=O)N/N=C/C=C/c1ccccc1,94%,110%,72.9%,92.5%,89%,85.2%,84.9%,101%,87.6%,99.4%
O=NN(CCCl)C(=O)NCc1ccc(-c2ccc(CNC(=O)N(CCCl)N=O)cc2)cc1,98.7%,96.9%,82.7%,84.6%,70.3%,86.7%,94.2%,86.2%,72.2%,104%
O=[N+]([O-])c1cc2ncccc2c2ncccc12,71.9%,102%,88.2%,96%,102%,77.8%,72.1%,76.4%,45.5%,92%
Cc1ccc(/C(CS(=O)(=O)c2ccc(C)cc2)=N\O)cc1,95.2%,99.7%,87.8%,88%,90.4%,94.3%,98.9%,87.3%,102%,103%
COc1cc(/C=C/C(=O)c2cc(-c3ccc(C(F)(F)F)cc3)ccc2O)cc(OC)c1OC,60%,60.5%,78.6%,75.4%,69%,44.4%,47.2%,53.5%,19.2%,92.2%
O=C(Nc1ccc(OCc2nnc(-c3ccccc3)o2)c(F)c1)Nc1ccc(Cl)c(Cl)c1,49.4%,53%,66.4%,59.9%,50.5%,55.6%,65.9%,58%,54.8%,73%
CCOC(=S)Sc1ccc([N+](=O)[O-])cc1[N+](=O)[O-],82.8%,0.214% (active),99.5%,111%,90.4%,83.7%,88.4%,99%,14.3%,67.5%
O=C1/C(=C/c2ccc(O)cc2)Cc2ccc(Cl)cc21,89.2%,110%,73.4%,93.9%,95.8%,92.6%,79.3%,77.3%,84.2%,114%
COC(=O)[C@]12CC[C@@H](C)[C@H](C)[C@@H]1C1=CC[C@@H]3[C@@]4(C)C[C@@H](O)[C@H](O)[C@@](C)(CO)[C@@H]4[C@H](O)C[C@@]3(C)[C@]1(C)CC2,-51.4% (active),-90.5% (active),-37.7% (active),-23.4% (active),-94.6% (active),-34.5% (active),-95.8% (active),-64% (active),-93% (active),-48.4% (active)
C=CCNC(=S)NN,90.7%,55.5%,95.3%,94.4%,77.4%,58.4%,99.5%,99.6%,97.3%,104%
O=C(NNC(=O)c1ccncc1)Nc1ccc([N+](=O)[O-])cc1,101%,99.5%,111%,107%,113%,103%,112%,113%,101%,127%
CCCCn1c(=O)[nH]c(N)c(C(c2ccc(Cl)cc2)c2c(N)[nH]c(=O)n(CCCC)c2=O)c1=O,76.9%,24.6%,57.1%,47.9%,35.8%,32%,-11.3% (active),41.3%,41.2%,44.7%
CCCCCc1cc[n+](CC(=O)c2ccc(Cl)cc2)cc1,98.5%,64.7%,84.4%,96.7%,97.8%,85.7%,94.9%,82.8%,87.4%,101%
NC(=O)C1CCCN(Cc2c[nH]c3ccccc23)C1 (stereo not given),102%,95.6%,85.9%,103%,95.2%,91.2%,99.6%,104%,90.1%,110%
C=C1C(=O)O[C@H]2[C@H]1CC/C(COC(=O)OCCCCCOC(=O)OC/C1=C/CC[C@@]3(C)O[C@H]3[C@H]3OC(=O)C(=C)[C@@H]3CC1)=C\CC[C@@]1(C)O[C@@H]21,-87.7% (active),-85.6% (active),80.3%,25.7%,4.2% (active),-25.9% (active),-78.8% (active),-26.4% (active),-90.1% (active),-11% (active)
COc1ccc(-c2nsc3c2NC(=O)CC3c2cccc(Cl)c2)cc1 (stereo not given),27.7%,2.95% (active),-0.284% (active),54.3%,35%,15.7%,23%,41.6%,43.7%,49.8%
O=C(CCc1ccccc1)N1CCN(C(=O)CCc2ccccc2)CC1,108%,101%,93.9%,99.6%,104%,94.3%,105%,95.4%,95%,108%
COc1ccc(-c2nnc(SCC(=O)c3ccccc3)o2)cc1,96.3%,90.8%,92.5%,96.9%,98.1%,97.1%,92.8%,88.3%,92.8%,106%
Clc1cc(Cl)c(Cl)c(-c2nc(-c3cccnc3)cs2)c1,87.1%,46.3%,91.7%,103%,88.7%,88.5%,93.9%,77.5%,64.4%,72.2%

Compound,growth (HCT-15 colon),growth (HT29 colon),growth (SNB-75 CNS),growth (SNB-19 CNS),growth (U251 CNS),growth (PC-3 prostate),growth (SK-MEL-5 melanoma),growth (UACC-62 melanoma),growth (LOX IMVI melanoma),growth (SK-MEL-28 melanoma)
N#Cc1c2c([nH]c(=O)c1C(N)=O)CCCCC2,105%,105%,104%,99%,98.3%,103%,95.8%,88.3%,101%,106%
N#Cc1c(-c2ccccc2)nc(SCC(=O)N2CCOCC2)[nH]c1=O,103%,106%,61.4%,111%,105%,98.1%,102%,100%,91.9%,114%
CC(=O)Nc1nc(C)c(C(=O)N/N=C/c2cccn2C)s1,106%,101%,109%,117%,103%,94.9%,98.4%,87.7%,98.4%,105%
Cn1cnc([N+](=O)[O-])c1Sc1nnc(-c2ccccc2)c(-c2ccccc2)n1,56%,74.8%,100%,109%,77.7%,95.5%,106%,64.3%,67.8%,76%
Clc1cc(Cl)c(OCCCCCCN2CCNCC2)c(Cl)c1,-32% (active),-34.1% (active),52.7%,49.8%,8% (active),46.1%,-15.6% (active),-54.4% (active),-66.2% (active),-12.6% (active)
O=C(NC1CCN(Cc2ccccc2)CC1)c1cc(-c2ccncc2)nc2ccc(Cl)cc12,24.2%,19.9%,68.7%,24.8%,7.4% (active),33.9%,16%,7.85% (active),15.3%,46.5%
CCOc1ccc2c(c1)CC[C@@H]1[C@@H]2CC[C@]2(C)[C@@H](O)[C@@H](O)C[C@@H]12,95%,109%,107%,99%,95%,91.2%,96.8%,94.4%,102%,100%
CCNC1(NC#N)CCCCC1,98.8%,123%,91.2%,110%,98.9%,95%,96.8%,105%,104%,103%
COc1ccc(C(=O)/C=C/c2cc(-c3ccc4c(c3)OCO4)n[nH]2)cc1OC,52.1%,36.4%,60.3%,47.1%,31.8%,48.4%,81.7%,88.9%,47.5%,103%
CC(=O)OCC(COC(C)=O)(COC(C)=O)COC(C)=O,102%,102%,105%,104%,103%,102%,93%,103%,98.1%,121%
CCCCCN(CCCCC)C(C)C(O)c1ccc2cc(Cl)c3ccccc3c2c1 (stereo not given),93.1%,55.5%,93.8%,104%,90%,80.6%,89.9%,88.2%,94.3%,108%
CCCCCC(=O)N1c2ccccc2NC2=C(C(=O)CC(c3ccc(OC)c(OC)c3)C2)C1c1ccc(C(F)(F)F)cc1 (stereo not given),60.6%,88%,82.7%,58.1%,49.5%,16.4%,18.8%,53.9%,60.8%,86.7%
COc1ccc(Cn2cc3c(c2-c2cc(OC)c(OC)c(OC)c2)CCc2cnoc2-3)cc1[N+](=O)[O-],34.2%,13.1%,18.5%,43.2%,39.8%,27.6%,16%,35.4%,39.6%,68.9%
CC1=CSC2=NC(c3ccc(Cl)c(Cl)c3)=CC(c3ccc(Cl)cc3)N12 (stereo not given),66.9%,101%,-21.8% (active),38.5%,34.8%,45.4%,13.6%,10.6%,-82.4% (active),37.4%
O=c1oc2c3ccc4cnccc4c3[nH]c2c2ccccc12,80.9%,-19.7% (active),14.1%,14.6%,-35% (active),71.4%,28.3%,73.2%,13.5%,5.14% (active)
CC(C)C[C@H](NC(=O)Cn1ccc2ccccc2c1=O)B(O)O,57.9%,44.7%,96.8%,76.8%,87.6%,86.9%,37.9%,49.8%,50.6%,48.7%
COc1ccc(C2=NNC(c3sc(Cl)nc3Cl)C2)cc1 (stereo not given),34.2%,85.9%,101%,95.6%,93.7%,89.6%,54.6%,96%,9.86% (active),98.9%
COc1ccc(-c2nc(NC(=O)CS(=O)(=O)c3ccc(F)cc3)sc2C)cc1,18.7%,4.71% (active),79.6%,86.8%,47.8%,44.1%,35.9%,74.9%,51.6%,88.5%
CCN(Cc1ccccc1)C1CCN(Cc2cc(Br)ccc2O)CC1,50.1%,13.3%,49.2%,65.7%,43.9%,45.7%,32.1%,51.7%,54.9%,76.1%
NC(N)=NS(=O)(=O)c1ccc(Nc2ccc3nnc(-c4ccncc4)n3n2)cc1,100%,104%,90.4%,94.3%,104%,107%,98.3%,97.1%,97.2%,107%
